Several values for one entry are separate records, joined by “and”; a condition that tells them apart may be missing. Equal entries are not always repeated. Inconclusive results are not listed. Activity calls are given as the source filed them. Unless noted, calls follow the shape of the dose curve; as a rule, active = well fitted curve in the direction sought with a large enough effect in the repeat runs; inconclusive = weak or mixed curves; inactive = no such curve, though single readings can be large; an effect the other way counts as inactive or inconclusive.
Experiments:
[1] = qHTS assay for small molecule agonists of the p53 signaling pathway (AID 651631; calls by dose curve; also: nearly all actives have a fitted effect of over 15% in size; also: potency is read from the fitted curve at half-maximal effect)
In short: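 Read-out is beta-lactamase FRET fluorescence measured 2 h after substrate addition at room temperature, in HCT-116 cells with a p53 response element-driven reporter exposed to compounds for 16 h at 37 °C.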

[2] = qHTS assay for small molecules that induce genotoxicity in human embryonic kidney cells expressing luciferase-tagged ATAD5 (AID 651632); also: nearly all actives have a fitted effect of over 15% in size; also: potency is read from the fitted curve at half-maximal effect
In short: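 DMSO vehicle served as the control. HEK293T reporter cells, 16 hr at 37C, then 30 min Amplite at room temperature; ATAD5 induction is measured as luciferase activity.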

[3] = qHTS assay for small molecule agonists of the p53 signaling pathway - cell viability (AID 651633; calls by dose curve; also: nearly all actives have a fitted effect of over 30% in size; also: potency is read from the fitted curve at half-maximal effect)
In short: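 Viability counter-read: CellTiter-Glo luminescence (30 min, room temperature) in the same p53RE-bla plates. These plates had been exposed to compounds for 16 h at 37 C.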

[4] = qHTS assay to test for compound auto fluorescence at 535 nm (green) in HepG2 cells (AID 720675)
[5] = qHTS assay to test for compound auto fluorescence at 590 nm (red) in HEK293 cells (AID 720679)
In short: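 Autofluorescence equivalency to Rose Bengal sodium, 540/590nm, in HEK293 cells exposed overnight to 23 nL compound per well.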

[6] = qHTS assay to test for compound auto fluorescence at 535 nm (green) in HEK293 cells (AID 720680)
[7] = qHTS assay to test for compound auto fluorescence at 460 nm (blue) in HEK293 cell free culture (AID 720681)
In short: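 Blue fluorescence (Ex 405/Em 460 nm, triamterene-equivalent) was read immediately after pin transfer of compound or DMSO into medium (DMEM, 10% FBS) without cells.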

[8] = qHTS assay to test for compound auto fluorescence at 535 nm (green) in HEK293 cell free culture (AID 720682)
In short: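 Fluorescein serves as the green reference fluorophore; each compound's intrinsic emission at 535 nm (excitation 485 nm) is reported as an equivalent amount of that dye, measured in serum-containing DMEM without cells.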

[9] = qHTS assay to test for compound auto fluorescence at 590 nm (red) in HEK293 cell free culture (AID 720683)
In short: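 Red-channel autofluorescence of compounds in culture medium (DMEM, 10% FBS), no cells, measured at 540/590 nm. Rose Bengal sodium is the reference fluorophore for equivalence.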

[10] = qHTS assay to test for compound auto fluorescence at 590 nm (red) in HepG2 cell free culture (AID 720684)
In short: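 Cell-free; medium MEM + 10% FBS; compound or DMSO added by pintool; read Ex 540/Em 590 nm; Rose Bengal sodium as red reference fluorophore.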

[11] = qHTS assay to test for compound auto fluorescence at 460 nm (blue) in HepG2 cell free culture (AID 720685)
In short: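 Cell-free plates of MEM plus 10% FBS received 23 nL compound or DMSO vehicle; blue-channel (405/460 nm) intensity scored against triamterene as reference fluorophore.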

[12] = qHTS assay to test for compound auto fluorescence at 535 nm (green) in HepG2 cell free culture (AID 720686)
[13] = qHTS assay to test for compound auto fluorescence at 460 nm (blue) in HepG2 cells (AID 720687)
In short: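 Blue-channel autofluorescence (Ex/Em 405/460 nm, triamterene-equivalent) was measured after 1 hr compound exposure at 37 C, 5% CO2. Cells were HepG2, plated overnight at 37 C in MEM plus 10% FBS.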

[14] = target: Glucocorticoid receptor (Homo sapiens) (UniProt P04150); experiment: qHTS assay to identify small molecule agonists of the glucocorticoid receptor (GR) signaling pathway (AID 720691; active = well fitted activation curve with a large enough effect in the signal ratio in the repeat runs, not every such curve was filed as active; the % refers to the signal ratio)
In short: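 Compounds in DMSO, alongside positive controls, were added to GR-bla HeLa reporter cells and incubated 18 h at 37 C; GRE-driven beta-lactamase was detected by fluorescence after 2 h with FRET substrate at room temperature.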

[15] = qHTS assay for small molecules that induce genotoxicity in human embryonic kidney cells expressing luciferase-tagged ATAD5 - cell viability (AID 651634; calls by dose curve; also: nearly all actives have a fitted effect of over 25% in size; also: potency is read from the fitted curve at half-maximal effect)
In short: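 Here HEK293T cells with the ATAD5 luciferase reporter are incubated with test compounds for 15.5 hr, and cytotoxicity is then gauged by measuring protease activity in live cells using fluorescence.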

[16] = qHTS assay for small molecule disruptors of the mitochondrial membrane potential - cell viability (AID 720634; calls by dose curve; also: nearly all actives have a fitted effect of over 20% in size; also: potency is read from the fitted curve at half-maximal effect)
In short: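 Viability of HepG2 cells is scored from ATP content by luminescence; cells are exposed to compound for 1 hr at 37 C and 5% CO2, then dosed with m-MPI dye before the CellTiter-Glo reagent.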

[17] = qHTS assay for small molecule disruptors of the mitochondrial membrane potential (AID 720635); also: potency is read from the fitted curve at half-maximal effect
In short: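 Mitochondrial membrane potential tracked with Mito-MPS dye, red aggregates (ex 540/em 590 nm) against green monomers (ex 490/em 535 nm). Compound treatment 1 hr at 37C, dye 30 min in HepG2.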

[18] = qHTS assay to test for compound auto fluorescence at 590 nm (red) in HepG2 cells (AID 720674)
In short: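 We screened compounds on adherent HepG2 cells, incubating them for an hour at 37 C in 5% CO2 before reading emission at 590 nm under 540 nm excitation; values reflect equivalence to Rose Bengal sodium fluorescence.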

[19] = qHTS assay to test for compound auto fluorescence at 460 nm (blue) in HEK293 cells (AID 720678)
In short: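 Auto fluorescence in the blue band was quantified as triamterene equivalency. HEK293 cells were seeded at 2,000/well, dosed after a 4-5 hr attachment, and kept overnight at 37C before the 405/460 nm reading.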

[20] = target: Glucocorticoid receptor (Homo sapiens) (UniProt P04150); experiment: qHTS assay to identify small molecule antagonists of the glucocorticoid receptor (GR) signaling pathway (AID 720692; active = well fitted inhibition curve with a large enough effect in the signal ratio in the repeat runs, not every such curve was filed as active; the % refers to the signal ratio)
In short: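 In a 1536-well cell format, compounds were added 4 h after seeding GR-bla HeLa cells, together with dexamethasone at 5 nM final; reporter activity was measured by FRET-substrate fluorescence following 18 h at 37 C.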
% is scaled to controls: 0 for no effect and ±100 for the full control effect.

Sequence of Glucocorticoid receptor (Homo sapiens) (P04150 whole entry, looked up): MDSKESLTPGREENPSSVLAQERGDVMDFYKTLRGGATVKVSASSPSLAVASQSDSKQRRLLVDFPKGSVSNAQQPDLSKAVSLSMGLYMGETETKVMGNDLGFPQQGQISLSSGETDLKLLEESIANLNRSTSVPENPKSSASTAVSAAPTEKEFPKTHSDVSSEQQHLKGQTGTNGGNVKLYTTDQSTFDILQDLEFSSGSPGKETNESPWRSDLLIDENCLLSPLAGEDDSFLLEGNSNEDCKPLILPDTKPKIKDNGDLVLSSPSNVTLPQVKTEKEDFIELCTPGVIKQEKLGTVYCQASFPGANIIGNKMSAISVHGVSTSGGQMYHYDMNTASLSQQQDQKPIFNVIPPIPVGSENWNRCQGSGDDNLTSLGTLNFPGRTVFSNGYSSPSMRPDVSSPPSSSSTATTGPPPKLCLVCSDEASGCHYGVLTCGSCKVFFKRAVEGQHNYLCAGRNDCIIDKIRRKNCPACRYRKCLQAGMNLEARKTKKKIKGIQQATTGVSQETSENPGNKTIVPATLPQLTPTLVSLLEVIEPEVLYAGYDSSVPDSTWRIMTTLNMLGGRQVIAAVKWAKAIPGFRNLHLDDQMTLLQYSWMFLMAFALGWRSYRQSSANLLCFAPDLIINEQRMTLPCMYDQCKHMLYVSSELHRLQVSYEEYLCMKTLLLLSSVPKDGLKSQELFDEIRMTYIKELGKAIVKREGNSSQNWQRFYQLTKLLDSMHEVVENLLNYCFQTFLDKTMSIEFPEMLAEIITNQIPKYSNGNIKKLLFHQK

OC1CCC(C2CCCCC2)CC1 (centres undefined)
inactive: Potency [1] | Potency [2] | Potency [3] | Potency [4] | Potency [5] | Potency [6] | Potency [7] | Potency [8] | Potency [9] | Potency [10] | Potency [11] | Potency [12] | Potency [13] | Potency [14]

COc1c(C)c2c(c(O)c1C/C=C(\C)CCC(=O)OCCN1CCOCC1)C(=O)OC2
active: Potency [1] 0.106 µM
inactive: Potency [2] | Potency [15] | Potency [16] | Potency [17] | Potency [18] | Potency [4] | Potency [19] | Potency [5] | Potency [6] | Potency [7] | Potency [8] | Potency [9] | Potency [10] | Potency [11] | Potency [12] | Potency [13] | Potency [14]

Nc1nc2c(ncn2COCCO)c(=O)[nH]1
inactive: Potency [1] | Potency [2] | Potency [3] | Potency [16] | Potency [17] | fluorescence, relative to Rose Bengal [18] 2e-05% [at 18.6 µM] | fluorescence, % of triamterene [19] -0.0369% [at 18.6 µM] | fluorescence, % of fluorescent control [5] -0.073% [at 18.6 µM] | fluorescence, % of fluorescein [6] 0.029% [at 18.6 µM] | fluorescence, % of fluorescent control [7] 0.0219% [at 18.6 µM] | activity change [8] -0.0229% [at 18.6 µM, stronger effect = higher value] | fluorescence, % of fluorescent control [9] 0.0201% [at 18.6 µM] | fluorescence, % of Rose Bengal [10] -0.264% [at 18.6 µM] | fluorescence, % of fluorescent control [11] 0.0242% [at 18.6 µM] | fluorescence, % of fluorescein control [12] -0.0997% [at 18.6 µM] | Potency [14] | Potency [20]

CCCC(=O)OCCc1ccccc1
inactive: Potency [1] | Potency [2] | Potency [3] | Potency [16] | Potency [17] | Potency [18] | Potency [4] | Potency [19] | Potency [5] | Potency [6] | Potency [7] | Potency [8] | Potency [9] | Potency [10] | Potency [11] | Potency [12] | Potency [13] | Potency [14]

CNC(=O)c1ccccc1Sc1ccc2c(/C=C/c3ccccn3)n[nH]c2c1
active: Potency [1] 0.75 µM | Potency [2] 0.237 µM | Potency [17] 2.37 µM
inactive: Potency [3] | Potency [18] | Potency [4] | Potency [19] | Potency [5] | Potency [6] | Potency [7] | Potency [8] | Potency [9] | Potency [10] | Potency [12] | Potency [20]

Oc1c(I)cc(Cl)c2cccnc12
active: Potency [1] 29.8 µM | Potency [3] 16.8 µM and 19.3 µM | Potency [17] 48.5 µM
inactive: Potency [2] | Potency [16] | Potency [4] | Potency [19] | Potency [5] | Potency [6] | Potency [7] | Potency [8] | Potency [9] | Potency [10] | Potency [11] | Potency [12]

CC(C)=CCC1=C(O)c2ccccc2C(=O)C1=O
inactive: Potency [2] | Potency [18] | Potency [4] | Potency [5] | Potency [6] | Potency [7] | Potency [8] | Potency [9] | Potency [10] | Potency [11] | Potency [12] | Potency [13] | Potency [14]
active: Potency [1] 1.53 µM | Potency [15] 54.2 µM | Potency [16] 54.2 µM | Potency [17] 24.2 µM

Source: PubChem BioAssay (Tox21)
